# High-throughput results from PubChem BioAssay.
# The list is not random: actives were taken first. Their share in the collection is about 2.7%.
# proKLK7 act – proKLK7 zymogen activators, primary screen, biochemical, fluorescence intensity; purified proKLK7, EDANS-DABCYL substrate fluorescence; 100% is mature enzyme control, 0% vehicle; actives 0.9% (n = 370,000); activation, % at 7 µM;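 active means activation above the mean of all tested compounds plus 3 SD, computed per campaign excluding outliers beyond control limits, cut at about 13% in these data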
# Target sequence (P49862 whole entry, looked up): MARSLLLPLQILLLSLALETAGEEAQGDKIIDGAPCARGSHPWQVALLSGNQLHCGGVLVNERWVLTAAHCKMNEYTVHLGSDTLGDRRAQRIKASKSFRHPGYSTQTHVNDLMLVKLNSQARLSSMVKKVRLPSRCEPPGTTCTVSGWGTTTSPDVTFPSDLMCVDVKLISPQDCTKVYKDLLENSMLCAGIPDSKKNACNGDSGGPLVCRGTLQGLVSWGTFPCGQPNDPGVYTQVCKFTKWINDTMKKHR
# FAS-TE inh – FAS thioesterase domain inhibitors, primary screen, biochemical, fluorescence intensity, uHTS; recombinant FAS-TE, OMFH fluorogenic substrate, fluorescence endpoint; inhibition, % at 15 µM; actives 0.67% (n = 360,000);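 active means compounds whose normalised, plate-corrected inhibition of enzyme fluorescence in the single-dose primary screen is 50% or more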
# Neddylation inh – inhibitors of cullin neddylation, primary screen, biochemical, TR-FRET, uHTS, NAE and Ubc12. calls only at 25 µM. actives 0.58% (n = 360,000); in the data active means inhibition above about 36%
# PfGluPho inh – PfG6PD enzyme inhibitors, primary screen, biochemical, fluorescence intensity, uHTS. PfGluPho enzyme, NADPH resazurin-diaphorase fluorescence. glucose-6-phosphate dehydrogenase-6-phosphogluconolactonase (Plasmodium falciparum 3D7). inhibition, % at 20 µM. actives 0.78% (n = 350,000);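 active means inhibition reaching at least a set limit at 20 µM in the primary screen, cut at about 59% in these data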
# Neddyl conf – blockade of NEDD8 conjugation to cullin – biochemical, TR-FRET, single concentration, confirmation | actives 13% (n = 1,800) | TR-FRET cullin neddylation biochemical assay | AID 652217, 2013 | shares compounds with Neddylation inh | calls only at 25 µM; in the data active means inhibition above about 40%;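 further: neddylation substrate is the cullin 1 ring ligase complex with SKP2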
# KLK7 act conf – proKLK7 zymogen activators, confirmation, biochemical, fluorescence intensity, triplicate; shares compounds with proKLK7 act; purified proKLK7, EDANS-DABCYL substrate fluorescence; scaled: vehicle 0, mature enzyme 100; activation, % at 7 µM; actives 68% (n = 3,200); AID 686949, 2013;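 active means activation, as change over the incubation, above the mean of all tested compounds plus 3 SD, cut at about 13% in these data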
# EDANS interfere – EDANS-DABCYL substrate optical interference, artefact control for kallikrein-7 zymogen activator project, biochemical, fluorescence intensity, high throughput; shares compounds with proKLK7 act; no enzyme, 4 h; solvent 0%, active enzyme control 100%; activation, % at 7 µM; actives 80% (n = 3,200);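 active means activation above the all-compound mean plus 3 SD, ignoring values outside control-based bounds, cut at about 4.8% in these data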;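 further: value is the 4 h activation minus the activation read at time zero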
# K7 EDANS ctr – counter-screen for kallikrein-7 activators: EDANS-DABCYL interference, dose response. AID 720493. EC50, µM. EDANS-DABCYL peptide fluorescence interference, no enzyme. actives 20% (n = 250). shares compounds with proKLK7 act;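 active means compounds that raise the fluorescence signal in this interference counterscreen, with EC50 at or below 10 µM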;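 further: intact quenched peptide substrate alone read at 355 nm excitation and 520 nm emission; signal is fluorescence gain from T0 to T4 after four hours at room temperature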
# Hits are given with their value; 0 = inactive; - = no result given; + = active, no number.
SMILES,proKLK7 act,FAS-TE inh,Neddylation inh,PfGluPho inh,KLK7 act conf,EDANS interfere,others
O=C(Nc1ccc2c(c1)C(=O)NC2=O)c1ccc(S(=O)(=O)N2CCCC2)cc1,86.4,0,+,0,89.5,39.5,Neddyl conf=0;K7 EDANS ctr=8.5
COc1cccc(/C=N/NC(=O)c2c(C)nc3ccc(Br)cn23)c1O,-,0,0,0,-,-,
CCCc1cc(=O)oc2c(C)c(OC3CCCCC3=O)ccc12 (stereo unspecified),0,0,0,0,-,-,
N=c1c2c(-c3ccccc3)c(-c3ccccc3)n(Cc3ccccc3)c2ncn1C1CCOCC1,0,-,-,-,-,-,
O=C1NC(c2ccc(Br)cc2)Nc2ccccc21 (stereo unspecified),14,0,-,0,21,15,K7 EDANS ctr=0
COc1cc(S(=O)(=O)N2CCN(C(=O)c3cccs3)CC2)ccc1NC(C)=O,0,0,0,0,-,-,
COCCCn1c(=S)[nH]c2ccc(N3CCOCC3)cc2c1=O,58.3,0,-,0,30.2,48.5,
CCOC(=O)c1c(NC(=O)COC(=O)c2nccnc2N)sc(C(=O)N(C)C)c1C,42.8,0,+,0,42.0,45.8,Neddyl conf=0
Cc1ccc(NS(=O)(=O)c2cc(NC(=O)C(C)Oc3ccccc3)ccc2C)c(C)c1 (stereo unspecified),0,0,0,0,-,-,
C[C@H]1COC[C@@H](C/C=C/c2ccccc2)N1c1ccccc1,0,0,0,0,-,-,
CCC(C)NC(=O)c1cc2c(=O)n3cccc(C)c3nc2s1 (stereo unspecified),20.2,0,-,0,18.2,0,K7 EDANS ctr=0
C[C@H](O)[C@@H]1C(=O)N2CCc3c([nH]c4ccccc34)[C@@H]2C[C@@H]1N(C)C(=O)c1ccco1,51,0,0,-,55,60,
Cc1cccc(OCC(=O)NCC(=O)N/N=C/c2cc(Br)ccc2OCc2ccccc2)c1,0,0,0,0,-,-,
O=C(CSc1nc2ccccc2nc1N1CCCCC1)NCc1ccc(Cl)cc1Cl,0,-,-,-,-,-,
C=CCN1[C@@H](C)COc2cc(F)ccc2S1(=O)=O,0,-,-,-,-,-,
CC(=O)c1ccc(-c2ccc(C(=O)NCC(c3ccco3)N(C)C)o2)cc1 (stereo unspecified),19,0,-,0,0,12,
CN(C)CCCNC(=O)C[C@H]1C[C@H](C(=O)N2CCCCC2)[C@@]2(C)c3[nH]c4cc(-c5ccco5)ccc4c3CCN2C1=O,97.1,0,+,0,86.3,108.5,Neddyl conf=0
CCOC(=O)c1cnc(-c2ccccc2)nc1N1CCOCC1,0,0,0,0,-,-,
CCCCCCCCNC(=O)C1CSCCS(=O)(=O)N1Cc1ccccc1 (stereo unspecified),0,-,-,-,-,-,
CCOC(=O)c1ccc(-c2c(-c3ccccc3OC)oc3ccccc23)cc1F,0,0,-,0,-,-,
COc1ccc(COc2cc(-c3cccc(OC)c3)nc3ccc(N)cc23)cc1,58.8,0,-,0,0,0,
O=c1c(-c2ccc3c(c2)OCCO3)coc2c(CN3CCOCC3)c(O)ccc12,13,0,-,0,21,19,
COC(=O)c1ccc(N2C(c3cc(OC)cc(OC)c3)=Cc3ccc(-c4ccc(C(N)=O)cc4)cc3C2CC(=O)C2CC2)cc1 (stereo unspecified),40.4,0,-,-,57.0,23.1,K7 EDANS ctr=0
Cc1c(OC(=O)CNC(=O)OC(C)(C)C)ccc2c3c(c(=O)oc12)CCC3,418,0,-,0,463,485,
COc1ccc(C2Nc3cccc(O)c3C(=O)N2Cc2ccccc2)cc1COc1ccc(NC(C)=O)cc1 (stereo unspecified),0,0,0,-,-,-,
COc1cc(OC)cc(-c2nc(-c3ccccc3OC)no2)c1,0,0,0,0,-,-,
COC(=O)C[C@@H]1CC[C@H]2[C@@H](COc3ccc(NC(=O)c4ccc(C(F)(F)F)cc4)cc3C(=O)N2C)O1,0,-,-,-,-,-,
